One test concerns the target IL10. Put plainly: pooled miR-30 sensor sort-seq; sequence = guide strand. Particulars: shRNA.
For AACAACAAGTTGTCCAGCTGAT, the sensor-assay potency score (higher = more potent) was 0.182.
With TAGGCTTCTATGTAGTTGATGA, the sensor-assay potency score (higher = more potent) was -0.258.
As to TAACAACAAGTTGTCCAGCTGA, the sensor-assay potency score (higher = more potent) came to 0.191.
Turning to ATTAAAGGCATTCTTCACCTGC, the sensor-assay potency score (higher = more potent) is -0.126.
In turn, ATCTCGGAGATCTCGAAGCATG came in with a sensor-assay potency score (higher = more potent) of -1.73.
As to TTGATGAAGATGTCAAACTCAC, the sensor-assay potency score (higher = more potent) is -0.225.
As to AAGAAAGTCTTCACTCTGCTGA, the sensor-assay potency score (higher = more potent) amounted to 0.0469.

A further test concerns the target IL12RB2. Described as above. Particulars: shRNA.
On to TTAACCATATTCCAGAGCCTGC, for which the sensor-assay potency score (higher = more potent) was -1.49.
With TTAGCTGTAGAGTATACTCAGT, the sensor-assay potency score (higher = more potent) was -0.26.
As to TTTTGCTTTAATCAACAGCCAC, the sensor-assay potency score (higher = more potent) was -1.02.
The sequence TTGTCTACTGTAGTCAATGTGC had a sensor-assay potency score (higher = more potent) of -0.32.
Same read-out and setting: in the case of TTGCAGACAAACAAGGTTGTAC it was 0.163.
Consider TTTGCTTTAATCAACAGCCACG, for which the sensor-assay potency score (higher = more potent) is -1.11.
Same read-out and setting: for TTGAATTTGCTGCAGACACAGC the value was -0.876; for TTGATTCTTCTGTCAAACTTGT, 0.0343.
TTGTACAGGATTAACTTGTTAC gave a sensor-assay potency score (higher = more potent) of -0.744.
On to TTGAATTTCATCACTATTGATA, for which the sensor-assay potency score (higher = more potent) was -0.279.
TACCAGACATCTAACATCCCAG: the sensor-assay potency score (higher = more potent) was -0.395.
Still for that read-out and setting: for TTCTGGAGCAACACCAACGAAG the value was -0.95.

A further test has as its target IL13RA1. The test is described as above. Particulars: shRNA.
TTCCATGTCCATATTACTGTGC showed a sensor-assay potency score (higher = more potent) of -0.274.
As to TTTTCTATCAGCACTACAGAGT, the sensor-assay potency score (higher = more potent) is -0.723.
Turning to TTTGACTCTTATTCTGACTGTG, the sensor-assay potency score (higher = more potent) amounted to 0.568.
Same read-out and setting: in the case of TTGACCATTATTTGGACACTGT it was 0.157; in that of TTGACTCTTATTCTGACTGTGT, 0.685.
Same read-out and setting: for TTTCTTATCTTGTTTGTCGCCA the value was 0.315.
In turn, TACAGAGTCGGTTTCCTCCTTG displayed a sensor-assay potency score (higher = more potent) of 0.15.
TTGTTCAAAACTGGAATCCTTC returned a sensor-assay potency score (higher = more potent) of -0.391.
For the sequence ATAGACTACAATTTGAGCTGGC, the sensor-assay potency score (higher = more potent) came to 0.897.
As for TTGCTTCTCATAGATGTCGTAC, the sensor-assay potency score (higher = more potent) was -0.044.
The sequence TAGTAGAGAGTATAGTTAGTGT returned a sensor-assay potency score (higher = more potent) of -0.663.
For TTCTTATCTTGTTTGTCGCCAA, the sensor-assay potency score (higher = more potent) was -0.0977.

The target in a further test is IL16. The description is as above. Particulars: shRNA.
With TTCATGAAGAATATCCTCCTAC, the sensor-assay potency score (higher = more potent) amounted to 0.448.
As for TTCCTTGTGACAATCACAGCTT, the sensor-assay potency score (higher = more potent) came out at 0.571.
The same measure, in the same setting: in the case of TTGGTCTCGAAGTTCCCGCAGC it was -0.85; in that of TGATTCACCATTGAGCTCCAGA, -0.0119; in that of ATCTTCTCCAGTGTCACCGTGC, -0.369.
Same read-out and setting: in the case of TTTAGGAACAACCTTTTGCTGG it was -0.755.
The same measure, in the same setting: for TTCTACAGAAACATCACTGGCT the value was 0.755.
The sequence TTCTCCAGTGTCACCGTGCAGA returned a sensor-assay potency score (higher = more potent) of -0.677.
TTTGTTCTGAGGCTGCTCCTTT: the sensor-assay potency score (higher = more potent) was 0.156.
Further: reference of the scale not given here.
